# Source: PubChem BioAssay
# Active and inactive are the calls of the source.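 The calls were made as follows, unless noted: active = inhibition above 20% together with a positive visual image hit; inconclusive = visual image hit but inhibition not above 20%; inactive = no visual image hit.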
# Assays:
# [1] = inhibitors of TNFa-induced NFkB p65 translocation, primary screen, imaging, HUVEC, MLSMR starter and 10KST1 sets (AID 438); settings: HUVEC TNFa-induced p65 nuclear translocation; cell count: measured here: nuclei count (cytotoxicity indicator), at 2.08 µM; inhibition: at 2 µM, stronger effect = higher value, 0% TNFa-plus-vehicle, 100% no-TNFa wells;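 also: compound added about 3h40 before a 20 min TNFalpha stimulation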;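 as to inhibition: signal is the nuclear over cytoplasmic p65 intensity ratio per well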
# [2] = reduction of polyQ htt aggregates in cells – imaging, exon1htt(103Q)mCFP cells, high-content imaging, primary screen (AID 483;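 active = visual image review flags a hit and inhibition of aggregation exceeds 20%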;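 also: compound exposure lasted 3 days before fixation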;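 as to nuclei count: percent of the per-plate median nuclei count of sample wells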); settings: exon1htt(103Q)mCFP cell line, aggregate imaging, at 2 µM; inhibition of aggregation: stronger effect = higher value; nuclei count: measured here: cell count, toxicity
# [3] = endothelial E-selectin expression blockers – imaging, HUVEC, immunofluorescence, MLSMR starter and 10KST1 sets, primary screen (AID 487;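 active = visually confirmed hit in the image check and inhibition above 20%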;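 as to inhibition: signal is fraction of cell area covered by stained E-selectin grains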;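 as to nuclei count: 100% = median nuclei count of all wells on the same plate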); settings: HUVEC TNFalpha-induced E-selectin immunofluorescence imaging, at 2 µM; inhibition: stronger effect = higher value; nuclei count: measured here: cell number, toxicity
# [4] = molecular target: Voltage-gated potassium channel subunit beta-2 (Rattus norvegicus) (UniProt P62483); assay: inhibitors of rat Kvbeta2 reductase activity – biochemical, NADPH fluorescence, primary screen (AID 622;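 active = fluorescence slope higher than the sample average by over 3 SD, cut at about -0.22 in these data, passing the limit was not always enough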;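 also: slope of raw intensity against log time taken from 70 to 1610 s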); settings: recombinant KvBeta, 4-cyanobenzaldehyde reduction, at 10 µM, stronger effect = higher value
# Voltage-gated potassium channel subunit beta-2 (Rattus norvegicus), sequence (P62483 whole entry, looked up): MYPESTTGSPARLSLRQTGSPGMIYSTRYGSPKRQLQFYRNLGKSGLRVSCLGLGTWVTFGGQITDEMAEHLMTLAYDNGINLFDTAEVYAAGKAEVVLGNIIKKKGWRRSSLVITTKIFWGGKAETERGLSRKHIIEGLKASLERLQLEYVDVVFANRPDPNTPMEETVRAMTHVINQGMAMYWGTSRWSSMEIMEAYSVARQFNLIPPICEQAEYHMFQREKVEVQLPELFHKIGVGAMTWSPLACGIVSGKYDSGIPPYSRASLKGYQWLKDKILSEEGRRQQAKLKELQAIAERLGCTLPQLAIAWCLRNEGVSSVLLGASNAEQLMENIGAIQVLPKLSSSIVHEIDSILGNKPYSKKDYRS
# [5] = molecular target: Voltage-gated potassium channel subunit beta-2 (Rattus norvegicus) (UniProt P62483); assay: enhancers of rat Kvbeta2 NADPH turnover – biochemical, NADPH fluorescence, primary screen (AID 623;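 active = NADPH fluorescence slope more negative than the mean of all samples by about 3 SD, 99.7% confidence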;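 also: fluorescence intensity change per second fitted from 20 to 320 s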); settings: Recombinant KvBeta, NADPH fluorescence decrease slope, 10 min; at 10 µM; stronger effect = lower value
# [6] = molecular target: Muscarinic acetylcholine receptor M4 (Homo sapiens) (UniProt P08173); assay: M4-linked GIRK flux change, two-sided – cell-based, HEK293 M4/GIRK, thallium flux, BTC-AM, M4 allosteric agonist project, primary screen (AID 625;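 active = fluorescence slope after compound addition differing from the mean of all tested samples at 99.7% confidence, mostly higher but some lower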;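 also: thallium influx through GIRK channels coupled to M4 in HEK293 cells with BTC-AM dye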); settings: at 10 µM, actives lie on both sides
# Muscarinic acetylcholine receptor M4 (Homo sapiens), sequence (P08173 whole entry, looked up): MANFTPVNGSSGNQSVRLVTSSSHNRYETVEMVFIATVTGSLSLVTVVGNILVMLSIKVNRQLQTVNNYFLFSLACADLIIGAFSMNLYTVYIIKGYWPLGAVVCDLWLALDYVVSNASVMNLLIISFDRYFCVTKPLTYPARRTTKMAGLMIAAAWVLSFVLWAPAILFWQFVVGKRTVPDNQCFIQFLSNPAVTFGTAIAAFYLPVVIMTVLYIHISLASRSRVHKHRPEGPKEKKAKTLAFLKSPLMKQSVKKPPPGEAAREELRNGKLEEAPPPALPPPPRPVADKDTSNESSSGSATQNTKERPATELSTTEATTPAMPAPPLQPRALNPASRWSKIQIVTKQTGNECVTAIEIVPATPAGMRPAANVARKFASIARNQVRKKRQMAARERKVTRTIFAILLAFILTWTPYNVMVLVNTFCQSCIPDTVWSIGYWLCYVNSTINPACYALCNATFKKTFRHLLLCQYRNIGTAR
# [7] = blockers of RIG-like receptor reporter activation – cell-based, Sendai virus stimulus, luciferase, 10K MLSCN set, TLR/RLR signaling modifier project, primary screen (AID 602276;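 active = inhibition at or above 50% at 10 µM; inactive = inhibition below 50%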;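 also: firefly luciferase from ISG56 promoter only with Renilla not read in this screen; 0% = Sendai virus plus DMSO and 100% = medium plus DMSO without virus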); settings: HEK293 RL24 IRF3 luciferase reporter, at 10 µM, stronger effect = higher value
# [8] = TLR3 IRF3 reporter activation blockers – cell-based, poly I:C stimulus, luciferase, 10K MLSCN set, primary screen (AID 602277;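 active = inhibition of the reporter signal at or above 50%; inactive = inhibition below 50%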); settings: HEK293-TLR3 RL24 IRF3 luciferase reporter, at 10 µM, stronger effect = higher value
# [9] = molecular target: Alpha-2C adrenergic receptor (Homo sapiens) (UniProt P18825); assay: compounds altering alpha2C-coupled GIRK flux – cell-based, HEK293 alpha2C/GIRK1/2, thallium flux, primary screen (AID 624;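 active = fluorescence slope after compound addition differing from the mean of all screened samples at 99.7% confidence, in either direction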;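 also: slope of fluorescence ratio to pre-addition baseline per second over 15 to 24 s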); settings: thallium flux BTC fluorescence, at 10 µM, actives lie on both sides
# Alpha-2C adrenergic receptor (Homo sapiens), sequence (P18825 whole entry, looked up): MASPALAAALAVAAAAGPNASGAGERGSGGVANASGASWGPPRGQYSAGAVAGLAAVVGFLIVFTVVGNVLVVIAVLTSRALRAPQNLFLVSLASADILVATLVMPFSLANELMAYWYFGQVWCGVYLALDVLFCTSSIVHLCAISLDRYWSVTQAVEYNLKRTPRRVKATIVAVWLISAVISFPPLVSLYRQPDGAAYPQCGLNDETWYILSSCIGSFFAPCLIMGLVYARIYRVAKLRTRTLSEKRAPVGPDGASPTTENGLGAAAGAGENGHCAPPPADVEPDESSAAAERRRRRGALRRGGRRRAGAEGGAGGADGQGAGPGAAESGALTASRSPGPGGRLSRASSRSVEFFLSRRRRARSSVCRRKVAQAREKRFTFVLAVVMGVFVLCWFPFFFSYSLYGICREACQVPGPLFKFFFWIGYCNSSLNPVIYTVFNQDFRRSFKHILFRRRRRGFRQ
# [10] = Primary imaging screen for DUSP6 inhibitors that restore phospho-Erk in transfected HeLa cells, chemical complementation (AID 609;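 active = compounds giving at least 50% inhibition in the cell-based MKP-3 phosphatase rescue imaging test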;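 as to inhibition: phospho-Erk level distribution per well compared with pooled transfected vehicle control wells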); settings: HeLa MKP-3 transfected, phospho-Erk imaging KS statistic, at 10 µM, cells stimulated with TPA for 15 min
# [11] = molecular target: Dual specificity protein phosphatase 6 (Homo sapiens) (UniProt Q16828); assay: as above; settings: HeLa MKP-3 transfected, phospho-Erk imaging KS statistic; at 10 µM; stronger effect = higher value; cells stimulated with TPA for 15 min
# Dual specificity protein phosphatase 6 (Homo sapiens), sequence (Q16828 whole entry, looked up): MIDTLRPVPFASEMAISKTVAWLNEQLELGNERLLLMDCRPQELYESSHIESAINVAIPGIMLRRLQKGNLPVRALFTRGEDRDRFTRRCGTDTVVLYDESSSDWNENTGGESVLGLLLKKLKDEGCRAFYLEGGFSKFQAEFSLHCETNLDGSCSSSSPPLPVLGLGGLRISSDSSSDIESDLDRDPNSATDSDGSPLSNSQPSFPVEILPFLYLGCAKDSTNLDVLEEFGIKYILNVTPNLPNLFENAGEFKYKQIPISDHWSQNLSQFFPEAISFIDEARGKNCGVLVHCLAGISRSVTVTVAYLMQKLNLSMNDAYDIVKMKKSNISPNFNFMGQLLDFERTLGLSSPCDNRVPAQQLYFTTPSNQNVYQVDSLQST
SMILES,cell count [1],inhibition [1],inhibition of aggregation [2],nuclei count [2] [%],inhibition [3],nuclei count [3] [%],fluorescence slope [4],NADPH fluorescence slope [5],fluorescence slope [6],inhibition [7],inhibition [8],slope [9],z-score ([10]; measured here: cell density z-score),z-score ([10]; measured here: nuclear c-Myc green intensity z-score),"z-score ([10]; measured here: nuclear pErk red intensity z-score, stronger effect = higher value)",inhibition [11]
O=C(O)CC1CCCC(c2ccccc2)C1=O (stereo unspecified),658,-6.5% (inactive),-35% (inactive),103,108% (active),102,-0.544 (inactive),-7.4e-06 (inactive),0.00508 (inactive),8.33% (inactive),11.2% (inactive),,,,,
C=CCC(NCc1ccco1)c1ccc(OC)cc1OC (stereo unspecified),697,7.5% (inactive),4.4% (inactive),110,-94.5% (inactive),108,-0.597 (inactive),2.3e-05 (inactive),0.00584 (inactive),12.6% (inactive),18.9% (inactive),,,,,
CCOCCCNC(=O)CCNS(=O)(=O)c1ccc(C)cc1,547,-15% (inactive),-10.7% (inactive),90.3,,,-0.411 (inactive),-3.1e-05 (inactive),,-17.9% (inactive),22.8% (inactive),0.00305 (inactive),,,,
CCCCc1oc2ccccc2c1C(=O)c1cc(I)c(OCCN(CC)CC)c(I)c1,651,-9% (inactive),,,-235% (inactive),136,-0.467 (inactive),-4.3e-05 (inactive),,9.88% (inactive),43.5% (inactive),0.00817 (inactive),0.542,-0.674,0.954,5.42% (inactive)
Cc1ccc2c(c1)c1c(n2CC(O)Cn2c(C)nc3ccccc32)/C(=N\O)CCC1 (stereo unspecified),459,2.7% (inactive),-25.1% (inactive),14.1,-15.9% (inactive),103,-0.433 (inactive),9.2e-05 (inactive),0.00656 (inactive),7.68% (inactive),-1.8% (inactive),,,,,
N=c1c(C(=O)NCc2ccc(F)cc2)cc2c(=O)n3ccccc3nc2n1CCCN1CCOCC1,537,4.4% (inactive),-26.3% (inactive),102,-45.8% (inactive),122,-0.374 (inactive),-1e-05 (inactive),,,69.7% (active),0.00357 (inactive),,,,
COc1ccccc1OCCn1c(=O)sc2ccccc21,478,9.8% (inactive),-14.7% (inactive),90.3,,152,-0.477 (inactive),1.7e-05 (inactive),0.0055 (inactive),1.53% (inactive),6.17% (inactive),,,,,
O=C(Nc1ccc2c(c1)OCO2)C1CCCN1C(=O)Nc1ccccc1F (stereo unspecified),432,9% (inactive),-11.8% (inactive),98.2,,135,-0.418 (inactive),3.8e-05 (inactive),0.0058 (inactive),16.1% (inactive),24.2% (inactive),,,,,
COc1ccc(N2CCN(c3oc(COc4ccccc4)nc3C#N)CC2)cc1,449,9.4% (inactive),-7.4% (inactive),102,,155,-0.602 (inactive),-9.8e-06 (inactive),0.00622 (inactive),10.1% (inactive),3.38% (inactive),,,,,
Cc1ccc(S(=O)(=O)N2CCOCC2)cc1C(=O)Nc1ccc(-c2cn3ccsc3n2)cc1,614,-6.3% (inactive),-3% (inactive),113,-29.6% (inactive),122,-0.462 (inactive),-8.9e-06 (inactive),0.00613 (inactive),-3.48% (inactive),-16.4% (inactive),,,,,
